NTMT1 inh = Primary qHTS for Inhibitors of N-terminal methyltransferase 1 (NTMT1): MTaseGlo Assay. N-terminal Xaa-Pro-Lys N-methyltransferase 1 (Homo sapiens), Q9BV86. Potency, µM (doses to about 114 µM), inactives show at the top dose activity change, negative = inhibition, hits mostly inhibitors. NTMT1 MTase-Glo SAH luminescence, purified enzyme. 2.5% of 59,000 active;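 further: potency means the concentration at half of the fitted maximal effect; plate controls were DMSO vehicle for no effect and no enzyme for full effect; nearly all actives have a fitted effect of over 65% in size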
Target sequence (Q9BV86 whole entry, looked up): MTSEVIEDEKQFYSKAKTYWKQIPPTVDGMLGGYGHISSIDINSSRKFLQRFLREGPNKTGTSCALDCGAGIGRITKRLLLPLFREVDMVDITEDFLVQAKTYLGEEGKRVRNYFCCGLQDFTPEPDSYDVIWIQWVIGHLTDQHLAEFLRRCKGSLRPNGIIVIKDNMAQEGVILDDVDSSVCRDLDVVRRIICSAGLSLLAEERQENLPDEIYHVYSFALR
HTT-AS promoter = Primary qHTS for Identification of Small Molecule Activators of Huntingtin-Antisense Promoter Activity; HEK293 HTT-AS promoter firefly luciferase reporter, 24 h; response scale: percent change from vehicle, -100% = no light; Potency, µM (highest dose often 57.5 µM), for inactives: at the highest dose activity change, positive = activation, hits mostly activators; 0.24% of 48,000 active; AID 1508624, 2021; further: potency means the concentration at half of the fitted maximal effect; nearly all actives have a fitted effect of over 55% in size
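Firefly luciferase readout (Dual-Glo, 10 min RT) after 24 h, 37 °C compound exposure (final up to 57.5 uM) of HEK293 reporter cells cultured 24 h beforehand; PTC124 at 50 uM final as control inhibitor; activity scaled vehicle 0%, zero RLU -100%.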
HTT prom inh = Primary qHTS for Identification of Small Molecule Inhibitors of Huntingtin Promoter Activity | HEK293 HTT promoter firefly luciferase reporter, 24 h | Potency, µM (doses to about 57.5 µM), inactives show at the top dose activity change, negative = inhibition, usual class: inhibitors | 0.93% of 48,000 active | AID 1508623, 2021; further: potency means the concentration at half of the fitted maximal effect; nearly all actives have a fitted effect of over 50% in size
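HEK293 cells carrying firefly luciferase reporters were seeded at 2,500 per well in Opti-MEM and cultured for 24 h. They were then treated with compounds at up to 57.5 uM final for 24 h at 37 degrees C before Dual-Glo luminescence readout.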
GPR32 ag = qHTS for Agonists of Human Resolvin D1 Receptor DRV1. 2.5% of 48,000 active. activation, % at 76.9 µM. Probable G-protein coupled receptor 32 (Homo sapiens), O75388. CHO-K1 GPR32 beta-arrestin PathHunter luminescence, 90 min; zero percent set by DMSO-only wells;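 active means activation of at least 60% and not above a set upper limit, about 1 call in 100 departs from these limits; inconclusive means activation of 40% to 60%, or above that upper limit; inactive means activation under 40%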; further: 0% is about no effect
Target sequence (O75388 whole entry, looked up): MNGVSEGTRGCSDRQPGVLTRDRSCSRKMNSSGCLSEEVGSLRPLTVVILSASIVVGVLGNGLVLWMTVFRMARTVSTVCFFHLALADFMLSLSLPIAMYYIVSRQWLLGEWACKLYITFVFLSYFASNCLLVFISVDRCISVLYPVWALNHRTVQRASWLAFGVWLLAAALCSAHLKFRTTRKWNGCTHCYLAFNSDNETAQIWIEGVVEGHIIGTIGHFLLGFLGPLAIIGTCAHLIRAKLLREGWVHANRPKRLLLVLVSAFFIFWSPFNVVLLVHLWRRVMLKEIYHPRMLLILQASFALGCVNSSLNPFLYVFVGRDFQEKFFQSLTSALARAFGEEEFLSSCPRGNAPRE
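Engineered CHO-K1 line co-expressing GPR32-ProLink and EA-beta-arrestin. Compound treatment lasted 90 min at 37 °C. Luminescence was recorded after 1 h with substrate at ambient temperature, relative to DMSO basal wells.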
The depositor's hits bear a star; u = inconclusive; x = not tested or not shown; ! = repeats disagree; [ ] = another dose, or the depositor's remark. Rows were chosen to be rich in hits. Some 4.6% of all compounds tested hit in one or more screens of this group. Unless noted, the call rests on the fitted dose curve; in most records, active means well fitted curve in the direction sought with a large enough effect; inconclusive means small, poorly fitted or top-dose-only effect, or another doubt; inactive means no such curve, though single readings can be large; an effect the other way counts as inactive or inconclusive.

SMILES | NTMT1 inh | HTT-AS promoter | HTT prom inh | GPR32 ag
O=C(NC1CCCc2c1cnn2-c1ccc(F)cc1F)C1CC1 (stereo not given) | 5% | x | x | x
CCS(=O)(=O)c1ccc2oc(-c3ccc4ccccc4c3)nc2c1 | 3% | x | x | x
Cc1cccc(NC(=O)Cn2c(=O)oc3cc(S(=O)(=O)N4CCCCCC4)ccc32)c1 | -1% | -50% | 10µM* | 38
COc1cc2oc(-c3ccc(O)cc3O)cc2c(OC)c1CC=C(C)C | -9%[29.8 µM] | x | x | x
CCOc1ccccc1C(=O)Nc1ccc2nc3c(c(Nc4ccc(OC)c(OC)c4)c2c1)CCCC3 | -8% | -36% | u | -21
N#Cc1ccc(CNc2nc(-c3ccccc3C(F)(F)F)nc3ccccc23)cc1 | 14% | x | x | x
CC(=O)N1CCN(c2ccc(NC(=O)Cc3cnc(-c4ccnc(F)c4)c(C)c3)nc2)CC1 | 17% | x | x | x
COc1ccc(OC)c2sc(N3CCN(C(=O)c4ccco4)CC3)nc12 | -8% | -17% | -23% | -9
COc1nc2ccc(Br)cc2cc1[C@@H](c1ccccc1)[C@@](O)(CCN(C)C)c1cccc2ccccc12 | -1%[57.5 µM] | x | x | x
CN(C)CCCNC(=O)c1ccc(-c2cnc3c(O)ccc(C(=O)O)c3c2)cc1 | 3%[57.5 µM] | x | x | x
FC(F)(F)c1ccc(CNc2nc(-c3ccccc3C(F)(F)F)nc3ccccc23)cc1 | 22% | x | x | x
CC(C)(C)c1ccc(C(=O)NCC(c2cccs2)S(=O)(=O)c2ccc(F)cc2)cc1 (stereo not given) | 7% | -58% | 20µM* | -5
CCCCN(CCCC)CC(O)Cn1cc(/C=C/C(=O)c2ccccc2)c2ccccc21 (stereo not given) | 7% | -38% | -27% | 88*
CCOc1ccc(-c2ncnn2-c2sc3c(c2C#N)CCCCC3)cc1 | u | 15% | -5%[11.5 µM] | 102*
CC(C)(C)OC(=O)N1CCN(c2ccc(NCc3ncc(-c4ccc(C#N)cc4)s3)cc2)CC1 | -1%[57.5 µM] | x | x | x
O=C(O)c1ccc(O)c2ncc(N3CCCCC3)cc12 | 10% | x | x | x
COc1ccc(S(=O)(=O)NCc2cccn2Cc2cccc(C)c2)cc1OC | 5% | -14% | -18% | 24
CCOC(=O)c1cccc(Nc2c3c(nc4ccccc24)CCC3)c1 | 0% | -39% | u | 78*
CCOc1ccccc1N(CC)C(=O)c1cc2c(=O)[nH]c3ccc(C)cc3c2s1 | -9% | -80% | 2.5µM* | -17
CCCN(CCC)C(=O)Cn1c(=O)n(-c2ccc(CC)cc2)c(=O)c2c3c(sc21)CCC3 | 89µM* | -22% | -15% | -14
Cc1ccc(OCC(=O)Nc2ccc3nc(SCc4ccccc4)sc3c2)cc1 | 9% | -3% | -6% | -3
CC(C)c1ccc(NC(=O)c2cccs2)c(-c2nc3ccccc3[nH]c2=O)c1 | -14%[57.5 µM] | x | x | x
CCCCN(C)C(=O)Cn1nc(-c2ccc(OC)cc2)ccc1=O | 8% | x | x | x
Cc1ccc(S(=O)(=O)Cc2nc(-c3ccc(C(=O)NCc4ccccc4)cc3)oc2C)cc1 | 5% | -38% | u | 77*
Cc1ccc(CS(=O)(=O)c2ncc(Cl)c(C(=O)Nc3nc4ccc(F)cc4s3)n2)cc1 | -2% | -86% | u | 80*
SMILES | NTMT1 inh | HTT-AS promoter | HTT prom inh | GPR32 ag
COc1ccc(-n2nc3c(N4CCCC(C(=O)NCc5ccc(C)cc5)C4)nnc(C)c3c2C)cc1 (stereo not given) | u | -64% | -19% | 111*
CCC(=O)Oc1ccc(/C=C(\C#N)c2nc3ccccc3[nH]2)cc1OC | 25µM* | u | 16% | 31
CC(C)(O)C1CC(=O)C2(C)C(CCC3(C)C(c4ccoc4)OC(=O)C4OC432)C12CCC(=O)OC2 (stereo not given) | 12%[29.8 µM] | x | x | x
O=C(NC1(c2ccccc2)CC1)c1c(CN2CCC(N3CCCCC3)CC2)c(-c2cccc(C(F)(F)F)c2)nc2cc(Br)ccc12 | 6%[57.5 µM] | x | x | x
COc1ccc(CC(=O)NCCc2csc(-c3cccc(F)c3)n2)cc1OC | 0% | -17% | -32% | 28
Cc1cc(SCc2sc(-c3ccc(C(F)(F)F)cc3)nc2C)ccc1OCC(=O)O | 79µM*! | 21% | 14% | x
CC(C)(CC(=O)N1CCCC1)NCC(=O)N1C[C@@H](F)C[C@H]1C#N | 2%[57.5 µM] | x | x | x
O=C(Nc1ccc(C(F)(F)F)cc1)c1cc(S(=O)(=O)NC2CCCCCC2)ccc1F | 9% | -75% | 28µM* | 5
COc1ccc2nc(S(=O)Cc3ncc(C)c(OC)c3C)[nH]c2c1 (stereo not given) | 32µM*! | -29% | -27% | -11
CCCOc1ccccc1C(=O)Nc1nc2c(s1)CCCC2 | 79µM* | -26% | -26% | -33
Oc1ccc(C2CCN(c3ccnc4ccccc34)CC2)cc1O | 10µM*! | -24% | u | x
CC[C@]12C=CCN3CC[C@@]4(c5cc([C@@]6(C(=O)OC)CC7C[C@@H](C(C)(F)F)CN(Cc8c6[nH]c6ccccc86)C7)c(OC)cc5N(C)[C@H]4[C@@](O)(C(=O)OC)[C@@H]1OC(C)=O)[C@@H]32 (stereo not given in full) | -10% | x | x | x
CCCOc1ccc(C(=O)Nc2cccc(-c3nc4ccccc4[nH]3)c2)cc1 | 14% | -10% | 0% | 83*
CC(C)c1ccccc1-c1ncc(F)c(NCc2ccc(-n3ccnn3)cc2)n1 | 5% | x | x | x
CCOC(=O)c1cc(-c2ccccc2)n(CCC(=O)Nc2cc(C)cc(C)c2)c1C | -6% | -32% | u | -21
N#Cc1c2nc3ccccc3nc2n2ccc(NC(=O)c3cccs3)cc12 | -12% | x | x | x
C=CC1(C)CC=C2C(CCC3C(C)(C(=O)O)CCCC23C)C1 (stereo not given) | -3%[57.5 µM] | x | x | x
NC(=O)c1cccc2[nH]c(-c3ccc([C@H]4CCCN4)cc3F)nc12 | 45µM* | u | 7% | x
CC1(c2ccc(Cl)cc2)CC(C)(C)N(C(=O)c2ccccc2)c2ccccc21 (stereo not given) | 3% | -40% | 25µM* | 9
Cc1ccc(Cl)cc1-n1ncc2c(NCCc3ccccc3)ncnc21 | -1% | u | -14% | 101*
CC1(C)C(=O)N2c3ccccc3[C@]3(CC(n4cnc5ccccc5c4=O)C(=O)O3)[C@H]2N1O (stereo not given in full) | 6%[29.8 µM] | x | x | x
COc1ccc(-c2oc3ncnc(N)c3c2-c2ccc(NC(=O)Nc3cc(C(F)(F)F)ccc3F)cc2)cc1 | -10% | x | x | x
Cc1ccc(-n2ncc3c(N4CCCCCC4)ncnc32)cc1Cl | -4% | -80% | 0.35µM* | 14
COc1ccccc1Cc1nc2ccccc2nc1SCC(=O)N1CCC(C)CC1 | 4% | -42% | u | 64*
C[C@H]1CC[C@@]2(OC1)O[C@H]1CC3[C@@H]4CC[C@@H]5C[C@@H](O[C@@H]6O[C@H](CO)[C@@H](O[C@@H]7O[C@@H](C)[C@H](O)[C@@H](O)[C@H]7O)[C@H](O)[C@H]6O[C@@H]6O[C@H](CO)[C@@H](O)[C@H](O)[C@H]6O)CC[C@]5(C)C4CC[C@]3(C)[C@H]1[C@@H]2C (stereo not given in full) | 7%[12.6 µM] | x | x | x
O=C(CCC#CCSc1nnc(-c2cccc3ccccc23)o1)c1ccccc1 | 4%[57.5 µM] | x | x | x

Screens (PubChem)
